The text below walks through data of PubChem BioAssay (EPA / NIEHS).

The source made the active and inactive calls. How the source made its calls: active means hit-call score of the fitted dose curve at least 0.9, where 1 is the maximum; inactive means score below 0.9.

Assay [1] is described as follows: CEETOX_H295R_OHPROG: CeeTox H295R High-throughput Steroidogenesis Assay for OH-Progesterone (OHPROG) (AID 2283435).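 On AC50: human adrenal H295R cells primed 48 h with 10 µM forskolin.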 Particulars: actives raise or lower the signal. Put shortly: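 H295R adrenal cells prestimulated 48 h with 10 uM forskolin, then exposed 48 h to chemical (0.1% DMSO final). 17alpha-hydroxyprogesterone in medium quantified by HPLC-MS/MS; bidirectional fit versus DMSO, with MTT viability measured in the same wells.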

Assay [2] is described as follows: CEETOX_H295R_CORTIC: CeeTox H295R High-throughput Steroidogenesis Assay for Corticosterone (CORTIC) (AID 2283437).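 Further: corticosterone secreted into medium quantified by mass spectrometry.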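 On AC50: human H295R adrenal cells prestimulated with forskolin before chemical exposure.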 To be noted: actives raise or lower the signal. Put shortly: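 Corticosterone secreted into medium is measured by reverse-phase HPLC with tandem MS following liquid-liquid extraction. Cells are forskolin-stimulated (10 uM, 48 h) before 48 h test exposure; activity fitted in both directions against DMSO.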

The nature of assay [3]: CEETOX_H295R_CORTISOL: CeeTox H295R High-throughput Steroidogenesis Assay for Cortisol (AID 2283438).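 Further: cortisol secreted into medium quantified by LC-MS/MS.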 To be noted: actives raise or lower the signal. Put shortly:
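Forskolin-primed H295R cells (10 uM, 48 h) treated 48 h with test chemical in 0.1% DMSO. Cortisol in medium quantified by MTBE extraction and HPLC-MS/MS; bidirectional fit vs DMSO, MTT viability in same wells.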

A short description of assay [4]: CEETOX_H295R_DOC: CeeTox H295R High-throughput Steroidogenesis Assay for DOC (AID 2283439). Particulars: actives raise or lower the signal. Put shortly:
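H295R cells prestimulated 48 h with 10 uM forskolin, then exposed 48 h to test chemical (0.1% DMSO final). Medium 11-deoxycorticosterone measured by HPLC-MS/MS after MTBE extraction; bidirectional fit vs DMSO, viability checked by MTT in same wells.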

The nature of assay [5]: CEETOX_H295R_ESTRADIOL: CeeTox H295R High-throughput Steroidogenesis Assay for Estradiol (AID 2283440).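 Further: estradiol secreted into medium quantified by LC-MS/MS after dansyl derivatisation.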 To be noted: actives raise or lower the signal. Put shortly: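 Following OECD 456 with minor changes, H295R cells received 10 uM forskolin for 48 h and then test chemical for 48 h. Hormone output was read by HPLC-MS/MS, with cytotoxic concentrations diluted until MTT viability reached ≥70%.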

Assay [6] can be described thus: CEETOX_H295R_ESTRONE: CeeTox H295R High-throughput Steroidogenesis Assay for Estrone (AID 2283441).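 Further: estrone secreted into medium measured by LC-MS/MS after dansyl derivatization.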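 On AC50: human adrenal H295R cells prestimulated with forskolin for two days.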 Particulars: actives raise or lower the signal. Put shortly: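 H295R cells prestimulated 48 h with 10 uM forskolin, then exposed 48 h to chemicals in 0.1% DMSO final; estrone in medium extracted with MTBE, dansyl-derivatized, quantified by HPLC-MS/MS; bidirectional fitting versus DMSO, viability by MTT.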

Assay [7] is described as follows: CEETOX_H295R_PROG: CeeTox H295R High-throughput Steroidogenesis Assay for Progesterone (PROG) (AID 2283442).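 On AC50: human H295R adrenal cells primed with 10 µM forskolin before dosing.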 To be noted: actives raise or lower the signal. Put shortly:
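Adrenal H295R line, forskolin-stimulated (10 uM, 48 h) before dosing. 48 h exposure, 0.1% DMSO vehicle. Secreted progesterone by reverse-phase HPLC with ESI+ MS/MS quantification; DMSO-normalised bidirectional curve fit.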

Read-out in assay [8]: Tumor necrosis factor receptor superfamily member 6 (Homo sapiens) (UniProt P25445)
In words: LTEA_HepaRG_FAS: Life Technologies and Expression Analysis (LTEA) Assay for Fas cell surface death receptor (FAS) using HepaRG (AID 2283447). To be noted: mRNA level, 48 h; actives raise or lower the signal. A digest of the protocol:
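FAS transcript level was measured by TaqMan qRT-PCR against three housekeeping genes after 48 h chemical exposure. Cells were HepaRG, 0.5% DMSO vehicle, with a top concentration of 100 uM and half-log dilutions over eight points, in duplicate.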

Read-out in assay [9]: Fatty acid synthase (Homo sapiens) (UniProt P49327)
In words: LTEA_HepaRG_FASN: Life Technologies and Expression Analysis (LTEA) Assay for Fatty Acid Synthase (FASN) using HepaRG (AID 2283448).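 On AC50: differentiated human HepaRG liver cells in serum-free induction medium.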 Particulars: mRNA level, 48 h; actives raise or lower the signal. Put shortly:
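Differentiated HepaRG cells in serum-free induction medium exposed 48 h in duplicate to eight half-log concentrations, top 100 uM, 0.5% DMSO. FASN mRNA by qRT-PCR normalised to ACTB, GAPDH, POLR2A; bidirectional fit versus DMSO.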

Read-out in assay [10]: Cyclin Dependent Kinase Inhibitor 1A (CDKN1A), CDKN1A (gene 1026)
In words: LTEA_HepaRG_CDKN1A: Life Technologies and Expression Analysis (LTEA) Assay for Cyclin Dependent Kinase Inhibitor 1A (CDKN1A) using HepaRG (AID 2283450). To be noted: mRNA level, 48 h; actives raise or lower the signal. A digest of the protocol: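 Cryopreserved HepaRG cells were plated and cultured 48 h, then switched to serum-free induction medium. Chemicals (eight half-log concentrations, top 100 uM, 0.5% DMSO) were applied for 48 h. Lysates underwent qRT-PCR for CDKN1A with housekeeping normalization.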

Read-out in assay [11]: Cyclin D1 (CCND1), CCND1 (gene 595)
In words: LTEA_HepaRG_CCND1: Life Technologies and Expression Analysis (LTEA) Assay for Cyclin D1 (CCND1) using HepaRG (AID 2283451). Particulars: mRNA level, 48 h; actives raise or lower the signal. A digest of the protocol:
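Human liver HepaRG line; 48 h dosing, 8 conc. ≤100 uM, 0.5% DMSO; TaqMan qRT-PCR mRNA, 3 housekeeping genes; bidirectional curve fit vs DMSO.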

Read-out in assay [12]: flavin-containing dimethylaniline monooxygenases 3 (FMO3), FMO3 (gene 2328)
In words: LTEA_HepaRG_FMO3: Life Technologies and Expression Analysis (LTEA) Assay for flavin-containing dimethylaniline monooxygenases 3 (FMO3) using HepaRG (AID 2283453). Particulars: mRNA level, 48 h; actives raise or lower the signal. Put shortly: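 Differentiated HepaRG cells in serum-free induction medium, exposed 48 h in duplicate to 8 half-log concentrations up to 100 uM in 0.5% DMSO. FMO3 mRNA by qRT-PCR, normalized to ACTB, GAPDH, POLR2A; bidirectional fit vs DMSO.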

Read-out in assay [13]: Cytochrome P450 (CYP1A1), CYP1A1 (gene 1543)
Description: LTEA_HepaRG_CYP1A1: Life Technologies and Expression Analysis (LTEA) Assay for Cytochrome P450 (CYP1A1) using HepaRG (AID 2283454). Particulars: mRNA level, 48 h; actives raise or lower the signal. Put shortly: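 Induction of CYP1A1 mRNA in a human hepatic cell line was measured 48 h after dosing, with 1 mM phenobarbital as induction positive control and 0.5% DMSO vehicle as baseline for bidirectional curve fitting.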

Read-out in assay [14]: CFLAR gene, CFLAR (gene 8837)
Description: LTEA_HepaRG_CFLAR: Life Technologies and Expression Analysis (LTEA) Assay for CFLAR gene using HepaRG (AID 2283455). To be noted: mRNA level, 48 h; actives raise or lower the signal. A digest of the protocol: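 HepaRG, 48 h exposure, 8-pt conc-response (100 uM top, half-log), 0.5% DMSO vehicle, duplicates. CFLAR expression by qRT-PCR; ACTB/GAPDH/POLR2A normalization; gain or loss fit vs DMSO baseline.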

Read-out in assay [15]: Forkhead box O1 (FOXO1), FOXO1 (gene 2308)
Description: LTEA_HepaRG_FOXO1: Life Technologies and Expression Analysis (LTEA) Assay for Forkhead box O1 (FOXO1) using HepaRG (AID 2283456). Particulars: mRNA level, 48 h; actives raise or lower the signal. Put shortly: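 Readout is FOXO1 transcript level by multiplexed qRT-PCR against three housekeeping genes, curve-fitted in both directions relative to 0.5% DMSO vehicle. Human HepaRG cultures received chemicals for 48 h, up to 100 uM in half-log steps.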

Read-out in assay [16]: growth arrest and DNA damage 45 (GADD45A), GADD45A (gene 1647)
Description: LTEA_HepaRG_GADD45A: Life Technologies and Expression Analysis (LTEA) Assay for growth arrest and DNA damage 45 (GADD45A) using HepaRG (AID 2283458). Particulars: mRNA level, 48 h; actives raise or lower the signal. A digest of the protocol: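 Differentiated HepaRG cells exposed 48 h in serum-free induction medium to 8 concentrations, top 100 uM in half-log steps, 0.5% DMSO. GADD45A mRNA quantified by qRT-PCR, normalized to ACTB, GAPDH and POLR2A; bidirectional fit versus DMSO.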

Read-out in assay [17]: Cyclin D2 (CCND2), CCND2 (gene 894)
In words: LTEA_HepaRG_CCND2: Life Technologies and Expression Analysis (LTEA) Assay for Cyclin D2 (CCND2) using HepaRG (AID 2283449). To be noted: mRNA level, 48 h; actives raise or lower the signal. A digest of the protocol:
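Read-out is CCND2 mRNA level measured by qRT-PCR in human HepaRG liver cells and normalised to three housekeeping genes. Chemicals were applied for 48 h at up to 100 uM, with gain or loss fitted relative to 0.5% DMSO.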

A short description of assay [18]: CEETOX_H295R_ANDR: CeeTox H295R High-throughput Steroidogenesis Assay for Androstenedione (ANDR) (AID 2283436). To be noted: actives raise or lower the signal. A digest of the protocol: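 Read-out is androstenedione secreted into medium, measured by tandem mass spectrometry after liquid-liquid extraction. Cells were H295R, dosed for 48 h per modified OECD 456; activity fitted in both directions relative to DMSO.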

The nature of assay [19]: CEETOX_H295R_TESTO: CeeTox H295R High-throughput Steroidogenesis Assay for Testosterone (TESTO) (AID 2283457). To be noted: actives raise or lower the signal. Put shortly: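 Testosterone synthesis is assessed in human adrenocortical H295R cells after 48 h of chemical exposure, using HPLC-MS/MS of extracted medium. Activity is fitted in both directions against DMSO control.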

The AC50 is the concentration giving half of the maximal activity seen.

Sequence of Fatty acid synthase (Homo sapiens) (P49327 whole entry, looked up): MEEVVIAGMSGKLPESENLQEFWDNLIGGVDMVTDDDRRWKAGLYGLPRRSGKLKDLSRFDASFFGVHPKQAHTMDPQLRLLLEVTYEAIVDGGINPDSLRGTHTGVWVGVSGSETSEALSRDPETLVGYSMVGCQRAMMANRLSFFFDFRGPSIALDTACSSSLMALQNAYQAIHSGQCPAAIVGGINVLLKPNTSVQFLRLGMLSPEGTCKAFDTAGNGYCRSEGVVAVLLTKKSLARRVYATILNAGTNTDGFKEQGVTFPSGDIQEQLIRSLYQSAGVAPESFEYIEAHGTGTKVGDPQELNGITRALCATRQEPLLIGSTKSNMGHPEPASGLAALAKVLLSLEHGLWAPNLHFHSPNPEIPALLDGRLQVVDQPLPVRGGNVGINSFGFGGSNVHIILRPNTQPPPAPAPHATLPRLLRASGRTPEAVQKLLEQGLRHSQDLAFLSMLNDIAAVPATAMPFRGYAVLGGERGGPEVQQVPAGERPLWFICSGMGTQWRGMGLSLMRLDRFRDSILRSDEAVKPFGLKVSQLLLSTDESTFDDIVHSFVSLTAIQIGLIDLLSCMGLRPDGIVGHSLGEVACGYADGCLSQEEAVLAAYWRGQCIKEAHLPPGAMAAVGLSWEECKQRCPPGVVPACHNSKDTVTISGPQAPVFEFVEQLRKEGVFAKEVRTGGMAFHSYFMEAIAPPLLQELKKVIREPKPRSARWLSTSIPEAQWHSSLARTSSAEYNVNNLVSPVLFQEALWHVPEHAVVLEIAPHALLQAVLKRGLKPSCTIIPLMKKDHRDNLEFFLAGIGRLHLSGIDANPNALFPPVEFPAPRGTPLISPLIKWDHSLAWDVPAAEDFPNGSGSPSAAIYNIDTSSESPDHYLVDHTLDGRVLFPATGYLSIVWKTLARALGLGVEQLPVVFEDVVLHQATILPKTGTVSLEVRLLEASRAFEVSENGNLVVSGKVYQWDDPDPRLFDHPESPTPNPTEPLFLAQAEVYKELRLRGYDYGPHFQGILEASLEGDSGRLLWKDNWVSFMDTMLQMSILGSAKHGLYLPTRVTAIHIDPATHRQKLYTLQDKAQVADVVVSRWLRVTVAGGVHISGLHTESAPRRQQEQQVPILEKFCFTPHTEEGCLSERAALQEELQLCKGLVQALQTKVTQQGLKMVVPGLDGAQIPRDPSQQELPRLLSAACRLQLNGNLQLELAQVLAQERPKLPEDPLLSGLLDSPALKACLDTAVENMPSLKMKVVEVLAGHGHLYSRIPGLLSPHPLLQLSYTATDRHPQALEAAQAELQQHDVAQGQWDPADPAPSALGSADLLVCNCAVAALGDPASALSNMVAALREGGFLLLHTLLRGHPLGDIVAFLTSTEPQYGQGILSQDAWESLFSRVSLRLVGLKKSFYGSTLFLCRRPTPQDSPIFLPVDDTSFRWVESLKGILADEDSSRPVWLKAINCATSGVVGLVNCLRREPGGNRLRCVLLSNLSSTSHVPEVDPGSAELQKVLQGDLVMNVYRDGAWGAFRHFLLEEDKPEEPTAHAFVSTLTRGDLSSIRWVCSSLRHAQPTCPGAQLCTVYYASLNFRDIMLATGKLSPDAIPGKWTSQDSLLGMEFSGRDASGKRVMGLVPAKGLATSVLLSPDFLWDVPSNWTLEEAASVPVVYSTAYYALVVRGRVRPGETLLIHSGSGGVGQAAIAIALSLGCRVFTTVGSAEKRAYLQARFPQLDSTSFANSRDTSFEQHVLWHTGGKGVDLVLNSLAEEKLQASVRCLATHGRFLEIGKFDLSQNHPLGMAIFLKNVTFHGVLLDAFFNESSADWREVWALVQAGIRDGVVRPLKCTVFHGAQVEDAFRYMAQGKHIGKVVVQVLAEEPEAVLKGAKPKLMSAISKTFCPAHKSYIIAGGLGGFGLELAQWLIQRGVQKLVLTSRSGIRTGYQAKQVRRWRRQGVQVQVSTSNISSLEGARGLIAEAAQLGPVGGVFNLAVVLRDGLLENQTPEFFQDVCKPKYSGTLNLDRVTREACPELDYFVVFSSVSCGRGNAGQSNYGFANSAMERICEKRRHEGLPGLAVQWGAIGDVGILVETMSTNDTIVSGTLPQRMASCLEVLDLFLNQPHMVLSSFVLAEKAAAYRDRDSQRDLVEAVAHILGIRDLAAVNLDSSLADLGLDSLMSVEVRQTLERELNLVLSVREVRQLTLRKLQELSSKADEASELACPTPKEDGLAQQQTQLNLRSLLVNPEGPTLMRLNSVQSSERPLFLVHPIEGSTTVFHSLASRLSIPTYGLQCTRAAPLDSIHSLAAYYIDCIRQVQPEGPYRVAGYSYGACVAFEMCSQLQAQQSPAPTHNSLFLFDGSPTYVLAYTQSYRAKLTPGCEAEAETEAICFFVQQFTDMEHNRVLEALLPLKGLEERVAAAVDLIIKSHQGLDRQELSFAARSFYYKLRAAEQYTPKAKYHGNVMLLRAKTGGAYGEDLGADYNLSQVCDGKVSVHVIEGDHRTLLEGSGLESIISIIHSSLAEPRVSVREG

Take `O=S(=O)(c1ccc(O)cc1)c1ccc(O)cc1`: the AC50 in assay [1] was 0.82 µM (active); in assay [3], 28.4 µM (active); in assay [4] it was 3.31 µM (active); in assay [5], 18.3 µM (active); in assay [7], 1.32 µM (active). In addition, the outcome in [2] and in assay [6] was inactive.

In the case of `Nc1ccc2ccccc2c1`, the AC50 was 13.9 µM (active) in [1], 13.8 µM (active) in assay [7], 10.6 µM (active) in assay [9] and 23.5 µM (active) in assay [13]. For the same molecule, the molecule was called inactive in [5], in [6], in [8], in assay [10], in assay [11] and in assay [12]. Besides, the call in assay [14], in assay [15] and in assay [16] was inactive.

For `Nc1cc2c3c(c1)C(c1ccccc1)=N[C@@H](NC(=O)c1cccnc1)C(=O)N3CC2`, the AC50 is 4.41 µM (active) in assay [1]; 18.3 µM (active) in [2]; 76.8 µM (active) in assay [3]; 33.8 µM (active) in [4]; 3.44 µM (active) in assay [7]; 31.8 µM (active) in [13]. The result in assay [5], in assay [6], in [8], in assay [9], in assay [17] and in assay [10] was inactive. Further, the molecule was classed as inactive in assay [11], in [12], in [14], in assay [15] and in [16].

As for `N#Cc1c(-c2ccc(Cl)cc2)[nH]c(C(F)(F)F)c1Br`, the AC50 in [1] is 0.282 µM (active); in assay [2], 0.291 µM (active); in assay [3], 0.645 µM (active); in assay [4] it was 0.253 µM (active). For the same molecule, the call in assay [18], in assay [5], in [6], in assay [7] and in assay [19] was inactive.

Consider `CCOP(=S)(OCC)SCn1nnc2ccccc2c1=O`, for which the AC50 in assay [1] is 10 µM (active); in assay [7], 8.4 µM (active). The result in [2], in [3], in [4], in [5] and in [6] was inactive.

Turning to `CCNc1nc(Cl)nc(NC(C)(C)C)n1`, the molecule was called inactive in [1], in [18], in [2], in assay [3], in [4] and in assay [5]. Besides, the result in assay [7], in assay [8], in [9], in assay [17], in assay [10] and in [11] was inactive. Moreover, the molecule was called inactive in [12], in [14], in assay [15], in assay [19] and in assay [16]. The AC50 in assay [6] is 1.51 µM (active); in [13], 22.7 µM (active).
